Only some compounds are listed: those with a hit (about 21% of all), similar ones and a draw of the others.
Pf growth 96h: Primary qHTS for delayed death inhibitors of the malarial parasite plastid, 96 hour incubation; P. falciparum luciferase reporter growth, 96 h; Potency, µM (titrated, usually from 28.7 µM), without a hit: at the top dose activity change, negative = inhibition, actives largely listed as inhibitors; actives 6.9% (n = 320,000); AID 504834, 2011; also: potency is read from the fitted curve at half-maximal effect; % is scaled to controls: 0 for no effect and ±100 for the full control effect
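Compounds incubated with erythrocytes infected by luciferase-expressing P. falciparum (2% hematocrit, 0.05% parasitemia final) for 96 hours, 37 C in 5% CO2. Growth inhibition scored as decreased luciferase luminescence.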
CHX counter: Cycloheximide Counterscreen for Small Molecule Inhibitors of Shiga Toxin; cell reporter, cycloheximide protein synthesis inhibition counterscreen; max response, %; actives 12% (n = 300,000); in the data active = max response mostly above about 13%, no sharp cut-off; inactive = mostly below about 14%; also: read at 38.3 µM for the half of the compounds with a filed dose; 0% is about no effect
Shiga toxin inh: A qHTS for Small Molecule Inhibitors of Shiga Toxin | Vero cells, Shiga toxin protein synthesis inhibition reporter | inhibition, % at 38.7 µM | actives 9.2% (n = 290,000) | AID 2315, 2010; in the data active = inhibition mostly above about 28%, no sharp cut-off; inactive = mostly below about 43%; also: 0% is about no effect
Sm TGR inh: qHTS Assay for the Inhibitors of Schistosoma Mansoni Peroxiredoxins; Schistosoma mansoni thioredoxin glutathione reductase (TGR), Q962Y6; purified TGR, DTNB reduction, TNB absorbance 405 nm; Potency, µM (series often up to 114 µM), for the others: at the highest dose activity change, negative = inhibition, usual class: inhibitors; actives 3% (n = 360,000); also: potency is read from the fitted curve at half-maximal effect; % is scaled to controls: 0 for no effect and ±100 for the full control effect; nearly all actives have a fitted effect of over 60% in size
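Kinetic colorimetric format: TGR-catalysed, NADPH-driven DTNB reduction monitored via TNB absorbance. Enzyme dispensed at 20 nM; compound exposure 15 min at room temperature before reaction start.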
Pf growth 48h: Primary qHTS for delayed death inhibitors of the malarial parasite plastid, 48 hour incubation; P. falciparum luciferase growth in erythrocytes, 48 h; Potency, µM (doses to about 28.7 µM), for the others: top-dose activity change, negative = inhibition, most hits filed as inhibitors; actives 5.9% (n = 310,000); also: potency is read from the fitted curve at half-maximal effect; % is scaled to controls: 0 for no effect and ±100 for the full control effect
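Luminescence readout; reporter = integrated firefly luciferase in P. falciparum. RBC culture at 2% hematocrit, 0.1% parasitemia final, 37 C/5% CO2; decreased signal taken as growth inhibition.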
NS1 function inh: qHTS Assay for Inhibitors of Influenza NS1 Protein Function; actives 0.4% (n = 270,000); Potency, µM (highest dose often 46.1 µM), without a hit: top-dose activity, positive = more growth; calls by dose curve; also: potency is read from the fitted curve at half-maximal effect; actives are rising curves; nearly all actives have a fitted effect of over 50% in size
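Recovery from NS1-induced slow growth read by OD600 in budding yeast switched to galactose assay medium (pH 6.0, -URA) at 1:100 dilution. Compound 23 nl per well; the matching strain lacking NS1 serves as control.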
* hit, by the source's call. Unless noted, calls follow the shape of the dose curve; as a rule, active = well fitted curve in the direction sought with a large enough effect; inconclusive = small, poorly fitted or top-dose-only effect, or another doubt; inactive = no such curve, though single readings can be large; an effect the other way counts as inactive or inconclusive.

What do the screens show for `COc1cc(OC)cc(C(=O)NNC(=O)CCc2ccccc2)c1`?
Pf growth 96h: inconclusive; CHX counter: 7; Shiga toxin inh: -2; Sm TGR inh: 15%; Pf growth 48h: 10%; NS1 function inh: 0%

How did Cc1ccccc1Nc1nnc(SCC2CCCCO2)s1 (stereo not drawn) do in these assays?
Pf growth 96h: -52%; CHX counter: 55*; Shiga toxin inh: 15*; Sm TGR inh: -6%; Pf growth 48h: 78%; NS1 function inh: -27%

How did COc1cc([N+](=O)[O-])ccc1NC(=O)NNC(=O)c1sccc1C do in these assays?
Pf growth 96h: 6%; CHX counter: 26*; Shiga toxin inh: 35*; Sm TGR inh: -13%; Pf growth 48h: 40%; NS1 function inh: 8%

How did CS(=O)(=O)c1ccc2nc(NC(=O)Nc3ccccc3F)sc2c1 do in these assays?
Pf growth 96h: -9%; CHX counter: 61*; Shiga toxin inh: 73*; Sm TGR inh: 6%; Pf growth 48h: 223%; NS1 function inh: 5%

How did CC(=O)c1ccc(N2CCN(C(=O)c3cc4cc5cc(C)ccc5nc4s3)CC2)cc1 do in these assays?
Sm TGR inh: -2%

Results for COc1ccc(CNc2oc(-c3ccc(COc4ccc(Cl)cc4)o3)nc2C#N)cc1 ?
Sm TGR inh: -1%

Results for CCC(C(=O)Nc1cccc(OC)c1)n1nc(C)c2c(C)n(-c3ccccc3)nc2c1=O (stereo not drawn) ?
Pf growth 96h: 38%; CHX counter: -10; Shiga toxin inh: -3; Sm TGR inh: -1%; Pf growth 48h: inconclusive; NS1 function inh: -9%

How did Cc1cccc2cc(CN(Cc3ccc(F)cc3)Cc3nnnn3C3CCCC3)c(=O)[nH]c12 do in these assays?
Pf growth 96h: 153%; CHX counter: -4; Shiga toxin inh: -23; Sm TGR inh: 17%; Pf growth 48h: -9%; NS1 function inh: -23%

How did COc1ccc2nc(SCC(=O)N3CCCCCC3)c(C#N)cc2c1 do in these assays?
Pf growth 96h: -16%; CHX counter: 15*; Shiga toxin inh: 87*; Sm TGR inh: -33%; Pf growth 48h: inconclusive; NS1 function inh: -22%

What do the screens show for `Cc1c(Cl)ccc2sc(N3CCN(C(=O)c4ccco4)CC3)nc12`?
Sm TGR inh: 6%

How did CSc1nc2nc(C)cc(-c3ccccc3)n2n1 do in these assays?
CHX counter: -1; Shiga toxin inh: -1; Sm TGR inh: -9%; Pf growth 48h: 13%; NS1 function inh: -7%

What do the screens show for `COc1cc(/C=C2/S/C(=N/S(=O)(=O)Cc3ccccc3)NC2=O)c([N+](=O)[O-])cc1OC`?
Pf growth 96h: inconclusive; CHX counter: -1; Shiga toxin inh: 11; Sm TGR inh: 1%; Pf growth 48h: inconclusive; NS1 function inh: 12%

Results for COc1ccc(-c2n[nH]c(=S)n2-c2ccc3c(c2)OCCO3)cc1OC ?
Pf growth 96h: 26%; CHX counter: 23*; Shiga toxin inh: 50*; Sm TGR inh: 6%; Pf growth 48h: inconclusive; NS1 function inh: 9%

What do the screens show for `CCN(CC(=O)Nc1c(F)cccc1F)C(=O)C1CC1`?
Pf growth 96h: 40%; Sm TGR inh: 13%; Pf growth 48h: 32%

What do the screens show for `O=C(N/N=C/c1ccc2nccnc2c1)c1ccccc1O`?
Pf growth 96h: 71%; CHX counter: 15*; Shiga toxin inh: 24; Sm TGR inh: 17%; Pf growth 48h: 95%; NS1 function inh: -1%

What do the screens show for `CN(C)c1oc(-c2ccccc2Cl)nc1C#N`?
CHX counter: 0; Shiga toxin inh: -3; Sm TGR inh: -2%; Pf growth 48h: 12%; NS1 function inh: 0%

Results for CC(NC(=O)CN1CCN(CC(=O)Nc2ccccc2Cl)CC1)c1ccc(Br)cc1 (stereo not drawn) ?
Pf growth 96h: inconclusive; Sm TGR inh: 6%; Pf growth 48h: inconclusive

Results for O=C(c1cc2nc(-c3ccc(Cl)cc3)cc(C(F)(F)F)n2n1)N1CCOCC1 ?
Pf growth 96h: 10µM*; CHX counter: 9; Shiga toxin inh: -11; Sm TGR inh: -1%; Pf growth 48h: 4%; NS1 function inh: -3%

Results for CCN(C(=O)COC(=O)/C=C/c1ccc(C)o1)c1c(N)n(Cc2ccccc2)c(=O)[nH]c1=O ?
Pf growth 96h: -9%; Sm TGR inh: 18µM*; Pf growth 48h: 8%

What do the screens show for `COCc1ccc(C(=O)NC2CCCN(Cc3ccccc3F)C2)o1` (stereo not drawn)?
Pf growth 96h: inconclusive; CHX counter: -1; Shiga toxin inh: -26; Sm TGR inh: -32%; Pf growth 48h: -3%; NS1 function inh: 3%

How did CCCn1c2ccccc2c2nc3ccccc3nc21 do in these assays?
CHX counter: 19*; Shiga toxin inh: 27; Sm TGR inh: 11%; Pf growth 48h: inconclusive; NS1 function inh: -131%

Results for CS(=O)(=O)c1nc(-c2ccc(F)cc2)cc(C(F)(F)F)n1 ?
Pf growth 96h: 10%; CHX counter: -5; Shiga toxin inh: 24; Pf growth 48h: -4%; NS1 function inh: -82%

What do the screens show for `Cn1ccsc1=NC(=O)c1ccc(OC(F)(F)F)cc1`?
Pf growth 96h: 80%; CHX counter: 36*; Shiga toxin inh: 83*; Sm TGR inh: 0%; Pf growth 48h: 47%; NS1 function inh: -22%

What do the screens show for `CCCCn1c(=N)n(CC(O)c2ccccc2)c2ccccc21` (stereo not drawn)?
Pf growth 96h: 13µM*; CHX counter: -1; Shiga toxin inh: -14; Sm TGR inh: -1%; Pf growth 48h: 2.1µM*; NS1 function inh: -3%

Results for COc1cc(/C=C/c2ccc3cccc(O)c3n2)cc(OC)c1OC ?
Pf growth 96h: -9%; CHX counter: 33*; Shiga toxin inh: 63*; Sm TGR inh: 4%; Pf growth 48h: inconclusive; NS1 function inh: 0%
